Source: the supplement of paper PMC11001985

Sequence of UniProt Q13813 (Q13813 whole entry): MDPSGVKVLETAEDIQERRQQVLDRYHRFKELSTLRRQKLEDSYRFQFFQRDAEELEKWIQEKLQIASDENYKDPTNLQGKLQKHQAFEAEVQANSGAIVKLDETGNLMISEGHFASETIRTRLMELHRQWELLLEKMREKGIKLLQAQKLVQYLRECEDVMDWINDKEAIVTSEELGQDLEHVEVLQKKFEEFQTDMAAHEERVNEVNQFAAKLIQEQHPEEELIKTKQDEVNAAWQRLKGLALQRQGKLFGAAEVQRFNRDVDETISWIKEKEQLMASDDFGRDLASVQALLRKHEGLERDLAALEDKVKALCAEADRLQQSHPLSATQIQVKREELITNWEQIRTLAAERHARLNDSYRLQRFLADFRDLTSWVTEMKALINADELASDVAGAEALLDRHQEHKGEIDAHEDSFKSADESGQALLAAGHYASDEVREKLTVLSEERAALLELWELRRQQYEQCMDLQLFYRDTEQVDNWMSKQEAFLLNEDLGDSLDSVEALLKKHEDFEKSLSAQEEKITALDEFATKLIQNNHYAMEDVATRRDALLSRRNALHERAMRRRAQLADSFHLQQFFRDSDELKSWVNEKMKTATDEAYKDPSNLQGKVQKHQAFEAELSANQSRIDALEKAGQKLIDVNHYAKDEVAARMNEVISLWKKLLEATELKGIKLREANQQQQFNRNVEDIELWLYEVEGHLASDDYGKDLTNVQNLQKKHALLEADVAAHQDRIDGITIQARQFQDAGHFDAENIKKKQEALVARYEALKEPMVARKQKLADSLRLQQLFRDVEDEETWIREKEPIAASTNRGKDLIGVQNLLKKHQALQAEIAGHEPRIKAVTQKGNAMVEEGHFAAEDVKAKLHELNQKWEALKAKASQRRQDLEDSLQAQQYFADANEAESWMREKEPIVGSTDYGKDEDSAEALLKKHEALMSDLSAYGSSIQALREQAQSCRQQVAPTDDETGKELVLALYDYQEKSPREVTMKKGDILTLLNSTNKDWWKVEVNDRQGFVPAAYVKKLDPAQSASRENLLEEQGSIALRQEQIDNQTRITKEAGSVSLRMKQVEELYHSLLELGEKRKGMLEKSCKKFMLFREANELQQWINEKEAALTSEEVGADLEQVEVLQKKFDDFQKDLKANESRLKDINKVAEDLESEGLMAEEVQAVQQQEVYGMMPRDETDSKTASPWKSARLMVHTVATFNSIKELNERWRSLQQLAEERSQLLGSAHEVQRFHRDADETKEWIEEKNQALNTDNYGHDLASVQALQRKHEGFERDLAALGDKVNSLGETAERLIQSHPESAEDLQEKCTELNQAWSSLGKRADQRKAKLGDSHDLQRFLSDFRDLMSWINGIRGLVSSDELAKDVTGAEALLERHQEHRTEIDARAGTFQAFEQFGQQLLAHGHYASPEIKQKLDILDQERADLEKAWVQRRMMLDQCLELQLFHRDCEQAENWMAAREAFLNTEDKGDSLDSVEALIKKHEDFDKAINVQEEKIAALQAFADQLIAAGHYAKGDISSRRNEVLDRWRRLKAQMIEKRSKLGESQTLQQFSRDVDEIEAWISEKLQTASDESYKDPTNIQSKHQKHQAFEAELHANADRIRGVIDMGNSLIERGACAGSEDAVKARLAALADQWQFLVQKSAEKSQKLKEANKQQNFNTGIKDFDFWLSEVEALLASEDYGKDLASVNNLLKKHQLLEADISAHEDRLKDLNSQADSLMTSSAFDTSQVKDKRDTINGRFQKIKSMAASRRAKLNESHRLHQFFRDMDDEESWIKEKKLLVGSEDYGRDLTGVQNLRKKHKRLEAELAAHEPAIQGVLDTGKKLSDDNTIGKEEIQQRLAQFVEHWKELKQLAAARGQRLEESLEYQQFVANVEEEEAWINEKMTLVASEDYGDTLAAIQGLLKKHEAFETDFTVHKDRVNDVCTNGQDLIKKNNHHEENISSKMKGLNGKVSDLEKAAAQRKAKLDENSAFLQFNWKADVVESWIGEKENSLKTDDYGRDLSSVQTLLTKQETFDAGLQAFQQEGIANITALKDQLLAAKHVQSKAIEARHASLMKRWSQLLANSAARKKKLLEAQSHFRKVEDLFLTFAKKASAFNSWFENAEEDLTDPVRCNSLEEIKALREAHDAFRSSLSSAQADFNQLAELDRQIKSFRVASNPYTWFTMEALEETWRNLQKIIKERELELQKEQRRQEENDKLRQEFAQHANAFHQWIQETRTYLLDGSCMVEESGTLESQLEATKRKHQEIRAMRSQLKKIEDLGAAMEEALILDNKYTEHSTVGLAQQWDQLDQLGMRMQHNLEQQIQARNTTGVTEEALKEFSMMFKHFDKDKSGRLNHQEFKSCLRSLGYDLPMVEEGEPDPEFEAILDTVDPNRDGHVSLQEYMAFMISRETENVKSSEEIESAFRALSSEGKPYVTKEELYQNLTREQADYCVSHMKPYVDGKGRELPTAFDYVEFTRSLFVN
Sequence of UniProt O75051 (O75051 whole entry): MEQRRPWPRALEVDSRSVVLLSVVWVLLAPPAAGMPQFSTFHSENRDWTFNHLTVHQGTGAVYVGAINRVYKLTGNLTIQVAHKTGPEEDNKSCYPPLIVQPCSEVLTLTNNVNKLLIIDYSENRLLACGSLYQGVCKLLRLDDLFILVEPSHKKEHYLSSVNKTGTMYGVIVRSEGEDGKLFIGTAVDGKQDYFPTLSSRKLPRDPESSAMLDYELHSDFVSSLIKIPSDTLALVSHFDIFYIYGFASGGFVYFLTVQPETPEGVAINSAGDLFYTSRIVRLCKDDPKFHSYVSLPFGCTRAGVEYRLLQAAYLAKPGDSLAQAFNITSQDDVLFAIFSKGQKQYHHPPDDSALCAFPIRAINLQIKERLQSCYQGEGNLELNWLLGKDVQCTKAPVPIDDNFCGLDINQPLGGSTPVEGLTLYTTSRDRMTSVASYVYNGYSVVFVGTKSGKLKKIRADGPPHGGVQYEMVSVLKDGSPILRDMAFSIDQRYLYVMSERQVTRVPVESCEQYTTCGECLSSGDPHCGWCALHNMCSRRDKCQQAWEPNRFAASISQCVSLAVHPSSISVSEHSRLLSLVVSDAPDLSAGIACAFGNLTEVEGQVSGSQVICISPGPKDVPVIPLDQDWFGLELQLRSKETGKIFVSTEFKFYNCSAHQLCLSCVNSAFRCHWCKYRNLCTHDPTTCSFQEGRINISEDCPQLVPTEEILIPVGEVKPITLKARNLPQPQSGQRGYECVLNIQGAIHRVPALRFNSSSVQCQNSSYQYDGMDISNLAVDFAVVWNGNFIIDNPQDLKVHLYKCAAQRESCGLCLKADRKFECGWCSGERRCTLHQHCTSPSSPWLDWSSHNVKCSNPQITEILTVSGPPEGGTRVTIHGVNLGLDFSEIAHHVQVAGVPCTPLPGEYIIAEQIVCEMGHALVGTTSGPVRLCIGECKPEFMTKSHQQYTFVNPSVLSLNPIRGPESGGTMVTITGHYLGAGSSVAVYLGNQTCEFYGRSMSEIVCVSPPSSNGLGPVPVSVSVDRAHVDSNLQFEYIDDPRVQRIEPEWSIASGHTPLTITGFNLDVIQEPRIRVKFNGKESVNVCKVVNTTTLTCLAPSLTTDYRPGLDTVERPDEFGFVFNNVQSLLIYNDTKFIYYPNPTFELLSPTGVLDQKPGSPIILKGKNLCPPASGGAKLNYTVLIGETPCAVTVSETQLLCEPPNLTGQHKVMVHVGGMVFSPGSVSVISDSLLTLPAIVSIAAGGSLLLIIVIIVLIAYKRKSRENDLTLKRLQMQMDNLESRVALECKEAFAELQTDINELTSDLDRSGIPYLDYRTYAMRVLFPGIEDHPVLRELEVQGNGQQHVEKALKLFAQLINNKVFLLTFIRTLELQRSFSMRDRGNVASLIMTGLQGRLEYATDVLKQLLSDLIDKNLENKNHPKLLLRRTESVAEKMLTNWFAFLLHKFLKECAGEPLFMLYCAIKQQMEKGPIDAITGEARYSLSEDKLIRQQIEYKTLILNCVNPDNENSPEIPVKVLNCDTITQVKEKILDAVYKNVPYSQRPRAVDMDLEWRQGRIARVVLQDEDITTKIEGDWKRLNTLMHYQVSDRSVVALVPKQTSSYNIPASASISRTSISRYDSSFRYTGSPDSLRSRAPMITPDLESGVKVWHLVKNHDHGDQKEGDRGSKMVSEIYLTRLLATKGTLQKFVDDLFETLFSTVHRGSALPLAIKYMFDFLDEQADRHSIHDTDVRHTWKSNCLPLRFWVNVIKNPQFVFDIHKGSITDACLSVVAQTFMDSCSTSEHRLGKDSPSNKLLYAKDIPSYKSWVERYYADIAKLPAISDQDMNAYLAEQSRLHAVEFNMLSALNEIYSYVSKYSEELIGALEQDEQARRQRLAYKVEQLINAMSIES
Sequence of UniProt Q99985 (Q99985 whole entry): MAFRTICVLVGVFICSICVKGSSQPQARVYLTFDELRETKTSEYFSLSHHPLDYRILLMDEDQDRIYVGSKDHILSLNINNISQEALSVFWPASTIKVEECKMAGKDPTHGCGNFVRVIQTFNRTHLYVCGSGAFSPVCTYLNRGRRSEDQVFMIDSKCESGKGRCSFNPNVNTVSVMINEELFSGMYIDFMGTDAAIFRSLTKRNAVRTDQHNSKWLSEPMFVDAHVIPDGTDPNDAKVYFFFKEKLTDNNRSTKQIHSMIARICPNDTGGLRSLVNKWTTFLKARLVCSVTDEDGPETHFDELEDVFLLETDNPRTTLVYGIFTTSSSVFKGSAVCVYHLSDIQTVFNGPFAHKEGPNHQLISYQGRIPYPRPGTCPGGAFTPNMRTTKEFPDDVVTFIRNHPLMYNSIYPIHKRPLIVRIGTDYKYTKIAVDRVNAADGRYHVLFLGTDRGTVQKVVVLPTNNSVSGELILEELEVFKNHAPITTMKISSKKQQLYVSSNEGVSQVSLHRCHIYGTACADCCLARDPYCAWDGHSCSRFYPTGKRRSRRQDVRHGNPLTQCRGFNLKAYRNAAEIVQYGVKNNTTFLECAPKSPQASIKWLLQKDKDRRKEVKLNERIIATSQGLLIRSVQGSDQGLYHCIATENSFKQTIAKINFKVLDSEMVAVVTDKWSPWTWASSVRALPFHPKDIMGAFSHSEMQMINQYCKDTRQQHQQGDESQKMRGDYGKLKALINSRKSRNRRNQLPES

These targets were tested with C#CCNC(=O)CCSSCCC(=O)NCCc1ccc(C=O)c(C=O)c1 (assay: lysine labeling ratio R10:1 (500 µM / 50 µM probe), SILAC-ABPP in living cells; higher = lower intrinsic lysine reactivity toward the probe, active = 2 or less). Details: HeLa; probe concentrations 500 vs 50 µM.
Method in brief: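 Living SILAC light and heavy HeLa cells in PBS at room temperature were treated with an alkyne-tagged, disulfide-linked lysine probe at 50 µM or 500 µM, with forward and reverse label swaps. The mixed lysates were clicked to biotin-azide, digested with trypsin, captured on neutravidin, released with DTT, alkylated and run by LC-MS/MS on a TIMS-TOF Pro. R for each lysine is the filtered median high-probe/low-probe MS1 peptide ratio, taken again as the median over forward and reverse replicates. Any value above 20 is set to 20.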
“SEMA3C (lysine site: K431) (UniProt Q99985)” was tested, and the “lysine labeling ratio R10:1” value was 2.67 (inactive).
For “MTDH (lysine site: K195) (UniProt Q86UE4)”, the “lysine labeling ratio R10:1” value was 1.36 (active).
For “IGF2R (lysine site: K1576) (UniProt P11717)”, the “lysine labeling ratio R10:1” value was 0.605 (active).
For UniProt Q12884 (lysine site: K334), the “lysine labeling ratio R10:1” value was 3.23 (inactive).
In the case of “STMN1 (lysine site: K126) (UniProt P16949)”, the “lysine labeling ratio R10:1” value is reported as 2.8 (inactive).
“PTBP1 (lysine site: K428) (UniProt P26599)” was tested, and the “lysine labeling ratio R10:1” value was 3.97 (inactive).
In the case of “GALNT7 (lysine site: K648) (UniProt Q86SF2)”, the “lysine labeling ratio R10:1” value is reported as 1.92 (active).
With “SLC25A11 (lysine site: K57) (UniProt Q02978)” the “lysine labeling ratio R10:1” value was 1.95 (active).
For F2 (lysine site: K384) (UniProt P00734), the “lysine labeling ratio R10:1” value was 4.42 (inactive).
UniProt P16144 (lysine site: K219) was tested, and the “lysine labeling ratio R10:1” value was 4.33 (inactive).
In the case of UniProt Q86V81 (lysine site: K134), the “lysine labeling ratio R10:1” value is reported as 4.23 (inactive).
UniProt Q15149 (lysine site: K2309) was tested, and the “lysine labeling ratio R10:1” value was 2.6 (inactive).
For “LAMA5 (lysine site: K113) (UniProt O15230)”, the “lysine labeling ratio R10:1” value was 4.71 (inactive).
In the case of “FAT4 (lysine site: K3828) (UniProt Q6V0I7)”, the “lysine labeling ratio R10:1” value is reported as 5.8 (inactive).
In the case of “UGDH (lysine site: K173) (UniProt O60701)”, the “lysine labeling ratio R10:1” value is reported as 1.43 (active).
With “PLXNA2 (lysine site: K820) (UniProt O75051)” the “lysine labeling ratio R10:1” value was 5.38 (inactive).
In the case of “SPTAN1 (lysine site: K2078) (UniProt Q13813)”, the “lysine labeling ratio R10:1” value is reported as 4.25 (inactive).
“STOM (lysine site: K235) (UniProt P27105)” was tested, and the “lysine labeling ratio R10:1” value was 4.28 (inactive).
For “SEMA3C (lysine site: K247) (UniProt Q99985)”, the “lysine labeling ratio R10:1” value was 4.79 (inactive).
In the case of “NRP1 (lysine site: K407) (UniProt O14786)”, the “lysine labeling ratio R10:1” value is reported as 3.76 (inactive).
For “CD44 (lysine site: K158) (UniProt P16070)”, the “lysine labeling ratio R10:1” value was 4.38 (inactive).
For “PDCD6IP (lysine site: K48) (UniProt Q8WUM4)”, the “lysine labeling ratio R10:1” value was 2.93 (inactive).
With “L1CAM (lysine site: K56) (UniProt P32004)” the “lysine labeling ratio R10:1” value was 3.74 (inactive).
“HNRNPU (lysine site: K551) (UniProt Q00839)” was tested, and the “lysine labeling ratio R10:1” value was 1.98 (active).
“HNRNPA1 (lysine site: K166) (UniProt P09651)” was tested, and the “lysine labeling ratio R10:1” value was 7.94 (inactive).
With “PLXNA2 (lysine site: K542) (UniProt O75051)” the “lysine labeling ratio R10:1” value was 1.9 (active).
In the case of “ATP1B1 (lysine site: K277) (UniProt P05026)”, the “lysine labeling ratio R10:1” value is reported as 17.2 (inactive).
With “HSPA8 (lysine site: K159) (UniProt P11142)” the “lysine labeling ratio R10:1” value was 5.07 (inactive).
“PLS3 (lysine site: K52) (UniProt P13797)” was tested, and the “lysine labeling ratio R10:1” value was 2.05 (inactive).
For UniProt P62269 (lysine site: K106), the “lysine labeling ratio R10:1” value was 1.85 (active).
In the case of “SPTAN1 (lysine site: K2404) (UniProt Q13813)”, the “lysine labeling ratio R10:1” value is reported as 1.94 (active).
With “SPTAN1 (lysine site: K1141) (UniProt Q13813)” the “lysine labeling ratio R10:1” value was 17.4 (inactive).
With “FASN (lysine site: K673) (UniProt P49327)” the “lysine labeling ratio R10:1” value was 2.24 (inactive).
“L1CAM (lysine site: K222) (UniProt P32004)” was tested, and the “lysine labeling ratio R10:1” value was 9.33 (inactive).
In the case of “RPS5 (lysine site: K63) (UniProt P46782)”, the “lysine labeling ratio R10:1” value is reported as 3.35 (inactive).
For “SPTAN1 (lysine site: K803) (UniProt Q13813)”, the “lysine labeling ratio R10:1” value was 1.86 (active).
With “ITGAV (lysine site: K134) (UniProt P06756)” the “lysine labeling ratio R10:1” value was 2.96 (inactive).
In the case of “AGRN (lysine site: K1198) (UniProt O00468)”, the “lysine labeling ratio R10:1” value is reported as 3.68 (inactive).
In the case of UniProt P05186 (lysine site: K241), the “lysine labeling ratio R10:1” value is reported as 3.23 (inactive).
In the case of UniProt Q8N441 (lysine site: K218), the “lysine labeling ratio R10:1” value is reported as 1.33 (active).
